Experimental data taken from the supplement of paper PMC10849652.
Of roughly 7,900 targets only a part is listed; those with a hit were picked by preference. About 0.6% of all pairs of compound and target were hits.

Columns and labels:
Assay in all cases: log2 fold change, soluble protein after heating vs DMSO (PISA); higher = thermal stabilisation; K562 cells, 10 uM, 30 min; active = over 0.2 and 3.5 SD of the protein, either way, in both replicates (recomputed)
saracatinib = compound: CN1CCN(CCOc2cc(OC3CCOCC3)c3c(Nc4c(Cl)ccc5c4OCO5)ncnc3c2)CC1 [saracatinib]
Procedure, shortened: (§1)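 Thermal stability values are relative to control samples and come from duplicates. They are expressed as log2 fold changes. For measurement, K562 cells (2×10^6 cells/mL) received 10 μM compound for 30 min, and aliquots were heated for 3 min over 48°C-58°C, pooled, and extracted at 4°C in PBS with 0.5% NP-40. Soluble protein, the supernatant after 21,000xg for 90 min, was quantified by TMTpro 16plex LC-MS/MS with equalised channel sums.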

sotrastaurin = compound: CN1CCN(c2nc(C3=C(c4c[nH]c5ccccc45)C(=O)NC3=O)c3ccccc3n2)CC1 [sotrastaurin]
Procedure, shortened: as §1

alvocidib = compound: CN1CC[C@H](c2c(O)cc(O)c3c(=O)cc(-c4ccccc4Cl)oc23)[C@H](O)C1 [alvocidib]
Procedure, shortened: as §1

Tubastatin A = compound: CN1CCc2c(c3ccccc3n2Cc2ccc(C(=O)NO)cc2)C1 [Tubastatin A]
Procedure, shortened: as §1

[1] = compound: CNC(=O)C1=CC=CC=C1NC2=NC(=NC=C2Cl)NC3=C(C=C(C=C3)N4CCOCC4)OC
Procedure, shortened: as §1

defactinib = compound: CNC(=O)c1ccc(Nc2ncc(C(F)(F)F)c(NCc3nccnc3N(C)S(C)(=O)=O)n2)cc1 [defactinib]
Procedure, shortened: as §1

rucaparib = compound: CNCc1ccc(-c2[nH]c3cc(F)cc4c3c2CCNC4=O)cc1 [rucaparib]
Procedure, shortened: as §1

[2] = compound: CNc1nc(-c2ccc3c(N)n[nH]c3c2)cc(N2C[C@@H](C(=O)NC3CCCCC3)CC[C@H]2C)n1
Procedure, shortened: as §1

encorafenib = compound: COC(=O)N[C@@H](C)CNc1nccc(-c2cn(C(C)C)nc2-c2cc(Cl)cc(NS(C)(=O)=O)c2F)n1 [encorafenib]
Procedure, shortened: as §1

[3] = compound: COC(=O)[C@H](CCSC)NC(=O)C1=C(C=C(C=C1)NC[C@H](CS)N)C2=CC=CC=C2
Procedure, shortened: as §1

[4] = compound: COC1=CC=C(C=C1)CN2C=CC3=C2C=C(C=C3)C(=O)NO
Procedure, shortened: as §1

filanesib = compound: CON(C)C(=O)N1N=C(c2cc(F)ccc2F)S[C@@]1(CCCN)c1ccccc1 [filanesib]
Procedure, shortened: as §1

zotarolimus = compound: CO[C@H]1C[C@@H]2CC[C@@H](C)[C@@](O)(O2)C(=O)C(=O)N2CCCC[C@H]2C(=O)O[C@H]([C@H](C)C[C@@H]2CC[C@H](n3cnnn3)[C@H](OC)C2)CC(=O)[C@H](C)/C=C(\C)[C@@H](O)[C@@H](OC)C(=O)[C@H](C)C[C@H](C)/C=C/C=C/C=C/1C [zotarolimus]
Procedure, shortened: as §1

idasanutlin = compound: COc1cc(C(=O)O)ccc1NC(=O)[C@@H]1N[C@@H](CC(C)(C)C)[C@](C#N)(c2ccc(Cl)cc2F)[C@H]1c1cccc(Cl)c1F [idasanutlin]
Procedure, shortened: as §1

alisertib = compound: COc1cc(Nc2ncc3c(n2)-c2ccc(Cl)cc2C(c2c(F)cccc2OC)=NC3)ccc1C(=O)O [alisertib]
Procedure, shortened: as §1

[5] = compound: COc1cc2nc(-c3cc(F)ccc3O)nc(N[C@@H]3CNC[C@H]3C(C)(C)O)c2cc1OC
Procedure, shortened: as §1

gefitinib = compound: COc1cc2ncnc(Nc3ccc(F)c(Cl)c3)c2cc1OCCCN1CCOCC1 [gefitinib]
Procedure, shortened: as §1

[6] = compound: COc1cccc2cc(-c3nc([C@H]4CC[C@H](C(=O)O)CC4)n4ncnc(N)c34)[nH]c12
Procedure, shortened: as §1

lapatinib = compound: CS(=O)(=O)CCNCc1ccc(-c2ccc3ncnc(Nc4ccc(OCc5cccc(F)c5)c(Cl)c4)c3c2)o1 [lapatinib]
Procedure, shortened: as §1

pictilisib = compound: CS(=O)(=O)N1CCN(Cc2cc3nc(-c4cccc5[nH]ncc45)nc(N4CCOCC4)c3s2)CC1 [pictilisib]
Procedure, shortened: as §1

Measured: log2 fold change

POLR2C (UniProt P19387)
inactive: saracatinib -0.096 | sotrastaurin -0.015 | alvocidib 0.204 | Tubastatin A -0.049 | [1] -0.043 | defactinib 0.133 | rucaparib 0.059 | [2] 0.03 | encorafenib 0.002 | [3] -0.045 | [4] -0.04 | filanesib 0.034 | zotarolimus -0.012 | idasanutlin -0.074 | alisertib 0.013 | [5] -0.022 | gefitinib -0.045 | [6] 0.086 | lapatinib 0.099

PCNT (UniProt O95613)
inactive: saracatinib -0.06 | sotrastaurin 0.115 | alvocidib 0.067 | Tubastatin A -0.069 | [1] -0.098 | defactinib 0.154 | rucaparib -0.116 | [2] 0.019 | encorafenib 0.037 | [3] 0.091 | [4] -0.228 | filanesib 0.006 | zotarolimus -0.001 | idasanutlin 0.075 | alisertib 0.02 | [5] 0.055 | gefitinib 0.085 | [6] 0.257 | lapatinib -0.174 | pictilisib 0.285

POLA2 (UniProt Q14181)
UniProt Q14181, sequence (Q14181 whole entry, looked up): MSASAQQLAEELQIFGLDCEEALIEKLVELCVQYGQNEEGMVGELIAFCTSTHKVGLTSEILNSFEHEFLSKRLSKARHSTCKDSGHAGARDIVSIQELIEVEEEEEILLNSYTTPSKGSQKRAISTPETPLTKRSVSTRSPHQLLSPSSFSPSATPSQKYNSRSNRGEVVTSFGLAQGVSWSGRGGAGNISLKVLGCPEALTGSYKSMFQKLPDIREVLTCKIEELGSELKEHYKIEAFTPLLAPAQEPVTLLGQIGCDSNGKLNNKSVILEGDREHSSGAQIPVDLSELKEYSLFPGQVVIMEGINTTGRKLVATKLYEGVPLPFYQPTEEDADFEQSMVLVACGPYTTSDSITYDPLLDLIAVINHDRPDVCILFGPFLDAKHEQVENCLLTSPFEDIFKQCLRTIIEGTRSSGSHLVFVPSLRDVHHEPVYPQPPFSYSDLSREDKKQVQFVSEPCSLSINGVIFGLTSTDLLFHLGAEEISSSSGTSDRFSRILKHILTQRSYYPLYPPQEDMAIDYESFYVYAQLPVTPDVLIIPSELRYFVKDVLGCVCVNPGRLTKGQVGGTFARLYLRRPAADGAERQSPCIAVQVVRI
inactive: saracatinib 0.035 | sotrastaurin -0.055 | alvocidib -0.15 | Tubastatin A 0.051 | [1] 0.096 | defactinib -0.254 | rucaparib -0.125 | [2] 0.039 | encorafenib 0.06 | [3] -0.038 | [4] 0.086 | filanesib -0.001 | zotarolimus 0.015 | idasanutlin -0.02 | alisertib 0.005 | [5] 0.046 | gefitinib 0 | [6] -0.015 | lapatinib 0.018 | pictilisib 0.051

PPP2R5A (UniProt Q15172)
UniProt Q15172, sequence (Q15172 whole entry, looked up): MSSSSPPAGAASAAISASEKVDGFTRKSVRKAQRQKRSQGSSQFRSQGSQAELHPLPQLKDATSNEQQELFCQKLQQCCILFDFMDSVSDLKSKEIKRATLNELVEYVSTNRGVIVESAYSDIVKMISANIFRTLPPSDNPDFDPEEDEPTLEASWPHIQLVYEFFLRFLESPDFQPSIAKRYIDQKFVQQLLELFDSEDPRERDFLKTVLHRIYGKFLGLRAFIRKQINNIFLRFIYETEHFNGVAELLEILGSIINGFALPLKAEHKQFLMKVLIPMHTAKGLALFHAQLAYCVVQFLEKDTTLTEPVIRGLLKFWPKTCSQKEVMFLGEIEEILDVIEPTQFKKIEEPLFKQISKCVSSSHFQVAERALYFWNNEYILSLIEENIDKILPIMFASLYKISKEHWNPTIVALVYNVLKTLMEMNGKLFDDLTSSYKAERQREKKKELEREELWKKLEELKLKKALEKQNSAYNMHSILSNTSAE
inactive: saracatinib -0.03 | sotrastaurin -0.043 | alvocidib -0.089 | Tubastatin A 0.042 | [1] 0.01 | defactinib -0.037 | rucaparib 0.053 | [2] 0.032 | encorafenib 0.063 | [3] -0.03 | [4] 0.034 | filanesib -0.135 | zotarolimus 0.002 | idasanutlin -0.206 | alisertib -0.064 | [5] 0.032 | gefitinib -0.043 | [6] 0.005 | lapatinib 0.047 | pictilisib -0.096

PDIK1L (UniProt Q8N165)
UniProt Q8N165, sequence (Q8N165 whole entry, looked up): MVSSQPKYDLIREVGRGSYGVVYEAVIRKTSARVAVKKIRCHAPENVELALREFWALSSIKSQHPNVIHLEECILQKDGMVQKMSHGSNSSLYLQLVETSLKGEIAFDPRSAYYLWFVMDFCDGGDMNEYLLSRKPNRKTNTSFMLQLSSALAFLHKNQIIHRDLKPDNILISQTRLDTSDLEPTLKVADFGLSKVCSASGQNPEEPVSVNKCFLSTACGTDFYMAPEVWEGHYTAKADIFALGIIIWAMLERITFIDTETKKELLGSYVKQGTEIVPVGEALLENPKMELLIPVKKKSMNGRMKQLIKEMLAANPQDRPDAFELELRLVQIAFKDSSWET
inactive: saracatinib -0.062 | sotrastaurin 0.019 | alvocidib -0.087 | Tubastatin A 0.063 | [1] 0.192 | defactinib 0.014 | rucaparib 0.111 | [2] -0.064 | encorafenib -0.022 | [3] -0.115 | [4] -0.014 | filanesib 0.112 | zotarolimus -0.059 | idasanutlin 0.001 | alisertib 0.099 | [5] -0.127 | gefitinib 0.012 | [6] 0.092 | lapatinib 0.086

PLCB3 (UniProt Q01970)
inactive: saracatinib -0.044 | sotrastaurin -0.039 | alvocidib -0.02 | Tubastatin A -0.027 | [1] 0.023 | defactinib -0.074 | rucaparib -0.015 | [2] -0.045 | encorafenib 0.004 | [3] -0.083 | [4] -0.004 | filanesib -0.118 | zotarolimus 0.007 | idasanutlin -0.044 | alisertib -0.05 | [5] -0.008 | gefitinib -0.003 | [6] 0.013 | lapatinib -0.028 | pictilisib 0.055

PSMB6 (UniProt P28072)
UniProt P28072, sequence (P28072 whole entry, looked up): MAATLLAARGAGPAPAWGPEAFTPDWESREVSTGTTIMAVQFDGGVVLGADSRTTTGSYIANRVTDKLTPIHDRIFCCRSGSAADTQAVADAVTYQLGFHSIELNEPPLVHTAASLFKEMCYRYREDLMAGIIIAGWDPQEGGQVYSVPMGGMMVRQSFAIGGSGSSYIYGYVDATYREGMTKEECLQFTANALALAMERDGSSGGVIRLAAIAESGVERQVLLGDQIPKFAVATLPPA
inactive: saracatinib -0.027 | sotrastaurin -0.017 | alvocidib 0.115 | Tubastatin A 0.019 | [1] -0.022 | defactinib 0.089 | rucaparib -0.043 | [2] 0.011 | encorafenib 0.03 | [3] 0.017 | [4] -0.055 | filanesib 0.075 | zotarolimus -0.018 | idasanutlin 0.044 | alisertib -0.062 | [5] -0.014 | gefitinib -0.027 | [6] 0.018 | lapatinib 0.035 | pictilisib -0.017

POLR2M (UniProt Q6EEV4)
UniProt Q6EEV4, sequence (Q6EEV4 whole entry, looked up): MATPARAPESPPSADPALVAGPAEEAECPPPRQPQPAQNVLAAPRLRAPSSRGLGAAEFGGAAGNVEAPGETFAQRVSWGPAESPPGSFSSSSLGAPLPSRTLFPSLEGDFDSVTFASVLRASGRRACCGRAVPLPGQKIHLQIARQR
inactive: saracatinib 0.011 | sotrastaurin -0.015 | alvocidib -0.178 | Tubastatin A -0.131 | [1] 0.097 | defactinib -0.081 | rucaparib -0.145 | [2] -0.084 | encorafenib -0.047 | [3] 0.026 | [4] -0.046 | filanesib 0.076 | zotarolimus 0.034 | idasanutlin 0.046 | alisertib -0.144 | [5] -0.063 | gefitinib 0.076 | [6] -0.033 | lapatinib -0.084

PSMD13 (UniProt Q9UNM6)
UniProt Q9UNM6, sequence (Q9UNM6 whole entry, looked up): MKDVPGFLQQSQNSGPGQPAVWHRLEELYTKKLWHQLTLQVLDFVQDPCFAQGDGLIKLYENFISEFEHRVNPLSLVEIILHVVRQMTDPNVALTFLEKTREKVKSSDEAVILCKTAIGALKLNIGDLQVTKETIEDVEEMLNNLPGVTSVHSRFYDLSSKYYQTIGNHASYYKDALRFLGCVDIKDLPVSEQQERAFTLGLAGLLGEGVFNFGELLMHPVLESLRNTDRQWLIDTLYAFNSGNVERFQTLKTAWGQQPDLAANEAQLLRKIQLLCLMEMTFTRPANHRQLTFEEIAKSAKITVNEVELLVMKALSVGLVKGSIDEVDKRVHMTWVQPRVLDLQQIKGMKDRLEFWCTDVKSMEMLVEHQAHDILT
inactive: saracatinib -0.073 | sotrastaurin 0 | alvocidib 0.061 | Tubastatin A 0.038 | [1] 0.027 | defactinib 0.068 | rucaparib 0.024 | [2] 0.043 | encorafenib 0.063 | [3] 0.003 | [4] -0.127 | filanesib 0.095 | zotarolimus 0.009 | idasanutlin -0.054 | alisertib -0.04 | [5] -0.025 | gefitinib -0.026 | [6] -0.05 | lapatinib 0.038 | pictilisib -0.01

PECAM1 (UniProt P16284)
inactive: saracatinib 0.062 | sotrastaurin 0.062 | alvocidib 0.005 | Tubastatin A 0.096 | [1] -0.076 | defactinib 0 | rucaparib 0 | [2] 0.003 | encorafenib -0.092 | [3] -0.007 | [4] 0.018 | filanesib 0.114 | zotarolimus -0.002 | idasanutlin -0.029 | alisertib -0.053 | [5] 0.025 | gefitinib 0.02 | [6] 0.063 | lapatinib -0.021 | pictilisib 0.12

PSMC2 (UniProt P35998)
UniProt P35998, sequence (P35998 whole entry, looked up): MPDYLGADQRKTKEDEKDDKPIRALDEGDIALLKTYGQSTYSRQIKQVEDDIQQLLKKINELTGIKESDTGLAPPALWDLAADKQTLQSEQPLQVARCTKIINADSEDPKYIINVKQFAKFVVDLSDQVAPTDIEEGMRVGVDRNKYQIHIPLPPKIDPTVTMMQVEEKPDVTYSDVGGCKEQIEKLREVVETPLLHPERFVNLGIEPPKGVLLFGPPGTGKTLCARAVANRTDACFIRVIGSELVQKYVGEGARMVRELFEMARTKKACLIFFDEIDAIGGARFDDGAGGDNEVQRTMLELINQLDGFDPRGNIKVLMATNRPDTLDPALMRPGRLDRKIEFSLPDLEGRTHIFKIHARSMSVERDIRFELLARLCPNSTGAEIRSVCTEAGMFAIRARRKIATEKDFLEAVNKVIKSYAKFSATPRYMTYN
inactive: saracatinib -0.024 | sotrastaurin -0.03 | alvocidib 0.046 | Tubastatin A -0.01 | [1] -0.014 | defactinib 0.061 | rucaparib 0.033 | [2] 0.035 | encorafenib 0.018 | [3] 0.001 | [4] -0.076 | filanesib 0.049 | zotarolimus -0.03 | idasanutlin 0.033 | alisertib -0.05 | [5] -0.034 | gefitinib -0.051 | [6] -0.05 | lapatinib 0.059 | pictilisib -0.067

PSMC4 (UniProt P43686)
UniProt P43686, sequence (P43686 whole entry, looked up): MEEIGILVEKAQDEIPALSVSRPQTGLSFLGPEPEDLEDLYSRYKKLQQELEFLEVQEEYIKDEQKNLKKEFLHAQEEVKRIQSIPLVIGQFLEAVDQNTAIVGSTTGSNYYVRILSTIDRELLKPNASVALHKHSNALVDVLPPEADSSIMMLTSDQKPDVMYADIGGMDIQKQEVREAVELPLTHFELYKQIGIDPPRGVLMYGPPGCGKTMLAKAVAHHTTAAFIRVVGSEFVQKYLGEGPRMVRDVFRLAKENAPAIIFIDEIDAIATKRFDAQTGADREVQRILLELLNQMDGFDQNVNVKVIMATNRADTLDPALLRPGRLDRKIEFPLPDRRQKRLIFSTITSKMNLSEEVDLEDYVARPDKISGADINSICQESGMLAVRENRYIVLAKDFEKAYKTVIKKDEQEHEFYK
inactive: saracatinib -0.041 | sotrastaurin -0.011 | alvocidib 0.047 | Tubastatin A -0.026 | [1] -0.032 | defactinib 0.074 | rucaparib 0.039 | [2] 0.037 | encorafenib 0.019 | [3] 0.005 | [4] -0.052 | filanesib 0.066 | zotarolimus 0.008 | idasanutlin 0.017 | alisertib -0.049 | [5] -0.007 | gefitinib -0.052 | [6] -0.022 | lapatinib 0.033 | pictilisib -0.099

PTGR2 (UniProt Q8N8N7)
UniProt Q8N8N7, sequence (Q8N8N7 whole entry, looked up): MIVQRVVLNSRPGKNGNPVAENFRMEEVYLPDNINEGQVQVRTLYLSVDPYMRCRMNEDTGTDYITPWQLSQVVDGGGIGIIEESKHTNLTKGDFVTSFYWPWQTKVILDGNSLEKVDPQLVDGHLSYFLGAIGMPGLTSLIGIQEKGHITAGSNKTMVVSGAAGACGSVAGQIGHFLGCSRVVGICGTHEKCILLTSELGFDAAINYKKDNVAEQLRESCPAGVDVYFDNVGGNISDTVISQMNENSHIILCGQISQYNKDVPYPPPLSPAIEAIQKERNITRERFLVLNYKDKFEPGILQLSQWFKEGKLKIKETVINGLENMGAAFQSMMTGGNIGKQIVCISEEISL
inactive: saracatinib 0.021 | sotrastaurin 0.009 | alvocidib 0.015 | Tubastatin A 0.046 | [1] -0.052 | defactinib -0.025 | rucaparib 0.007 | [2] 0.136 | encorafenib -0.107 | [3] -0.043 | [4] -0.13 | filanesib -0.155 | zotarolimus 0.195 | idasanutlin 0.122 | alisertib -0.03 | [5] -0.04 | gefitinib 0.035 | [6] 0 | lapatinib 0.125 | pictilisib 0.313

PTP4A2 (UniProt Q12974)
UniProt Q12974, sequence (Q12974 whole entry, looked up): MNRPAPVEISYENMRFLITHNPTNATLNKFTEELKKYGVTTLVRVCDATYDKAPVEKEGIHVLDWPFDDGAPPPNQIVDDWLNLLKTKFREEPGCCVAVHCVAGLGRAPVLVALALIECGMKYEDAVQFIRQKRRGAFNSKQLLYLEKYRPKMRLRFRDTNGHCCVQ
active: alvocidib -0.332
inactive: saracatinib -0.038 | sotrastaurin 0.107 | Tubastatin A 0.057 | [1] -0.1 | defactinib -0.213 | rucaparib -0.143 | [2] -0.066 | encorafenib 0.008 | [3] 0.117 | [4] 0.078 | filanesib -0.062 | zotarolimus -0.022 | idasanutlin -0.079 | alisertib -0.055 | [5] 0.033 | gefitinib -0.007 | [6] -0.11 | lapatinib -0.078

PSMD7 (UniProt P51665)
UniProt P51665, sequence (P51665 whole entry, looked up): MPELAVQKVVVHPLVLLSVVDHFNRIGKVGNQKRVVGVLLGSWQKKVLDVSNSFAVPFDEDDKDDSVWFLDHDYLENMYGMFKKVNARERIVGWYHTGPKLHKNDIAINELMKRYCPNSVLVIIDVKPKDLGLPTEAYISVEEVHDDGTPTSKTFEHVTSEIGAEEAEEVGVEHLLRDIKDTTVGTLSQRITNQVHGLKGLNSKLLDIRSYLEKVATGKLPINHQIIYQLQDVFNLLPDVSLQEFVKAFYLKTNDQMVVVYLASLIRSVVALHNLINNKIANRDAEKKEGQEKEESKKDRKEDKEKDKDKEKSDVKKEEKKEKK
inactive: saracatinib -0.018 | sotrastaurin -0.028 | alvocidib 0.088 | Tubastatin A 0.001 | [1] 0.015 | defactinib 0.079 | rucaparib 0.063 | [2] 0.022 | encorafenib 0.03 | [3] 0.017 | [4] -0.059 | filanesib 0.054 | zotarolimus -0.014 | idasanutlin 0.01 | alisertib -0.032 | [5] -0.027 | gefitinib -0.049 | [6] -0.022 | lapatinib 0.089 | pictilisib -0.078

PRMT7 (UniProt Q9NVM4)
UniProt Q9NVM4, sequence (Q9NVM4 whole entry, looked up): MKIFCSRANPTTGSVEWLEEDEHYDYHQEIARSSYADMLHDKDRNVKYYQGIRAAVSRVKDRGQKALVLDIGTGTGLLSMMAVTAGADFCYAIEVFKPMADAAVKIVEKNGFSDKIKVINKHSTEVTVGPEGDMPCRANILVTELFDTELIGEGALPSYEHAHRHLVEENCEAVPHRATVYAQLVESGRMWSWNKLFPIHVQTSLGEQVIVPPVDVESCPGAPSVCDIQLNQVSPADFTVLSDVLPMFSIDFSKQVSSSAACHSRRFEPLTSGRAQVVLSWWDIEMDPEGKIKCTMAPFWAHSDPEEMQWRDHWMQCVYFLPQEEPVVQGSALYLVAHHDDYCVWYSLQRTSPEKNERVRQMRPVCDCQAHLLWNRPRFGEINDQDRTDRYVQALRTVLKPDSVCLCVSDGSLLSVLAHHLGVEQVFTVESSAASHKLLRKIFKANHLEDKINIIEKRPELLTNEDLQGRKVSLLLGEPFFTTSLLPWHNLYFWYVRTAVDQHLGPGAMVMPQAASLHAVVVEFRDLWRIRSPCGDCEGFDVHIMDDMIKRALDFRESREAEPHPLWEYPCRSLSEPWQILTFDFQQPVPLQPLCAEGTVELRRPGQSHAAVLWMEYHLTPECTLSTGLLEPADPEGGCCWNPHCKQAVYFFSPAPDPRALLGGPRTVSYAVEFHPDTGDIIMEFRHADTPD
inactive: saracatinib -0.02 | sotrastaurin -0.124 | alvocidib -0.219 | Tubastatin A 0.088 | [1] 0.004 | defactinib -0.086 | rucaparib 0.008 | [2] 0.031 | encorafenib 0.112 | [3] -0.04 | [4] -0.174 | filanesib -0.072 | zotarolimus -0.008 | idasanutlin -0.004 | alisertib -0.073 | [5] -0.037 | gefitinib 0.05 | [6] -0.018 | lapatinib 0.026 | pictilisib -0.009
